Among all 50,000 compounds or so, about 800 (1.6%) showed an effect of 50% or more. For the sample, strong results were picked, then their nearest neighbours and some compounds at random.
These compounds were tested against Bcl-2-like protein 10 (Homo sapiens) (UniProt Q9HD36) (assay: Phenotype converters, Bcl-B/TR3 peptide binding displacement, primary biochemical FP (AID 1240;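 further: 0% = Bcl-B with tracer peptide and DMSO and 100% = tracer peptide lacking Bcl-B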)). Settings: GST-Bcl-B / FITC-TR3 peptide fluorescence polarization; stronger effect = higher value; compound at 3.75 mg/L.
Chain of Bcl-2-like protein 10 (Homo sapiens) (Q9HD36 whole entry, looked up): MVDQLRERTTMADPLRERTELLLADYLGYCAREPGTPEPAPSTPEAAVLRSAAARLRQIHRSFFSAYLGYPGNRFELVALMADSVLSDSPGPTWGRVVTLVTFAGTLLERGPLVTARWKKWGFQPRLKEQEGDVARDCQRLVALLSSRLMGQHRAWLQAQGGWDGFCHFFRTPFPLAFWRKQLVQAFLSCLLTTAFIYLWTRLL
In the case of `O=C(Nc1ccc2nn(-c3ccc(F)cc3)nc2c1)c1cc2ccccc2o1`, the displacement was 2.5%.
Work on `COc1cc(C=C2C(=O)NC(=O)NC2=O)ccc1OCCO` yielded a displacement of -2.4%.
For `CN(C(=O)c1cccs1)c1ccccc1C(=O)O`, the displacement was -1.3%.
For `COc1cccc(OCCCCS)c1`, the displacement was 10%.
`O=C(NC1CCCCC1)c1ccc([N+](=O)[O-])cc1` showed a displacement of 0.7%.
`Cc1c(NC(=O)/C=C/c2cccc([N+](=O)[O-])c2)cccc1-c1nc2ncccc2o1` showed a displacement of 74.8%.
`CN1C(=O)NC(=O)/C(=C/c2cccn2-c2cccc([N+](=O)[O-])c2)C1=O` showed a displacement of 115%.
With `CCCCOC(=O)c1cccc(NC(=O)c2cc3ccccc3oc2=O)c1` the displacement was 1.7%.
With `O=C(N=Nc1c(O)[nH]c2ccc([N+](=O)[O-])cc12)c1cccc(Br)c1` the displacement was 3.3%.
In the case of `Cc1ccccc1NC(=O)CCCN1C(=O)/C(=C/c2cccc3c2OCO3)SC1=S`, the displacement was 94.9%.
Work on `O=C1NC(=O)N(c2ccc(Br)cc2)C(=O)/C1=C/c1ccco1` yielded a displacement of 30.1%.
In the case of `Cn1c(CNc2ccccc2)nc2ccccc21`, the displacement was -1.3%.
Compound `O=C1c2ccccc2C(=O)N1CCc1nc2ccccc2c(=O)n1-c1ccc(Br)cn1` has a displacement of -10.3%.
With `N#C/C(=C\c1ccco1)c1nc(-c2ccccc2)cs1` the displacement was 58.3%.
Work on `O=C1C2ON(c3ccc(Cl)cc3)C(c3cccs3)C2C(=O)N1c1cccc(C(F)(F)F)c1` (configuration not stated) yielded a displacement of -18.1%.
In the case of `CCC1=NN2C(=N)/C(=C/c3ccc(-c4ccc(F)c(Cl)c4)o3)C(=O)N=C2S1`, the displacement was -0.2%.
`COc1ccc(/C=C2\C=C(c3ccc(Br)cc3)OC2=O)cc1[N+](=O)[O-]` showed a displacement of 70%.
`Cc1cccc(C(=O)NNC2=CC(=O)CC(C)(C)C2)c1O` showed a displacement of 37.5%.
For `COc1cc(/C=C2/SC(=S)N(C)C2=O)ccc1OCCOc1ccc(Br)cc1`, the displacement was 2.3%.
Work on `COc1ccc(-c2ccc(/C=C/C(=O)c3ccc(Cl)cc3)o2)cc1` yielded a displacement of -16.7%.
`O=S(=O)(c1cccc2ccccc12)n1cnc2ccccc21` gave a displacement of 6.3%.
With `Cc1ccccc1C(=O)Nc1cccc(NC(=O)c2ccc(-c3cccc(Cl)c3)o2)c1` the displacement was 0.6%.
With `C=CCN1C(=O)/C(=C\c2cc(Cl)ccc2OCc2ccccc2F)SC1=S` the displacement was 60.2%.
Compound `CCOC(=O)C1=C(O)/C(=C/c2ccc(OCC)cc2)SC1=Nc1ccc([N+](=O)[O-])cc1` has a displacement of 122%.
In the case of `COc1cc(/C=C(\C#N)c2nc3ccc(C)cc3[nH]2)cc(OC)c1O`, the displacement was -65.6%.
`Cc1cccc(OCC(=O)NC(C)c2ccccc2)c1` (configuration not stated) showed a displacement of -5.2%.
Compound `COc1ccc(N/C(C)=C/C(=O)c2ccc(Cl)cc2)c(OC)c1` has a displacement of 0.8%.
With `CCOC(=O)C1=C(C)N=c2s/c(=C\c3ccc(O)c(OC)c3)c(=O)n2C1c1cccc(OC)c1` (configuration not stated) the displacement was -2.1%.
In the case of `O=C(Nc1ccc(Cc2ccncc2)cc1)c1ccc(Br)o1`, the displacement was 13.1%.
With `COc1ccc(/C=C2\SC(N)=NC2=O)cc1` the displacement was 124%.
For `O=C(Nc1cc(NC(=O)c2ccccc2)cc(C(=O)Nc2nccs2)c1)c1ccccc1`, the displacement was 4.4%.
Compound `COc1ccc(Cl)cc1/C=C1/C(=O)NN(c2cccc(Br)c2)C1=O` has a displacement of -1.3%.
`O=C(c1ccccc1Cl)N1CCN(c2c(Cl)cccc2[N+](=O)[O-])CC1` gave a displacement of 8.5%.
With `COc1ccc(-n2c(O)c(C=Nc3cccc(Cl)c3)c(=O)[nH]c2=O)cc1` the displacement was 14.2%.
In the case of `COc1cc([N+](=O)[O-])ccc1-c1ccc(/C=C2\C(=O)NC(=O)N(c3ccccc3)C2=O)o1`, the displacement was 132%.
Compound `COc1cc(/C=C/C(=O)c2c(C)cc(C)[nH]c2=O)cc(OC)c1OC` has a displacement of 8.5%.
Work on `Cc1ccc(-c2nn(-c3ccccc3)cc2C=O)o1` yielded a displacement of -0.3%.
Work on `C[N+]1=C(CC(=O)Nc2ccccc2Cl)c2ccccc2CC1(C)C` yielded a displacement of 1.4%.
With `COC(=O)c1ccc(C(=O)OC)c(NC(=O)/C=C/c2ccccc2)c1` the displacement was 8.7%.
`N#C/C(=C\c1ccc(-c2ccc(Cl)c(Cl)c2)o1)c1ccccc1` showed a displacement of 135%.
For `O=C1OC(c2ccccc2Br)=N/C1=C\c1cc2c(cc1Cl)OCO2`, the displacement was 116%.
In the case of `CC(=O)Nc1cccc(NS(=O)(=O)c2ccccc2)c1`, the displacement was 9.1%.
In the case of `O=C(/C=C/c1ccc(-c2ccccc2Cl)o1)c1ccc(F)cc1`, the displacement was 6.5%.
For `O=C(NC(=S)Nc1ccc(N2CCCCC2)c(Cl)c1)c1ccco1`, the displacement was -7.1%.
For `Cc1cc(S(=O)(=O)N2CCCC2C(=O)O)c(C)cc1Cl` (configuration not stated), the displacement was -5.8%.
Compound `COn1c(=O)c(-c2ccccc2)[n+]([O-])c2ccccc21` has a displacement of 15.9%.
For `CC1(C)Cc2ccccc2C(N/N=C/c2ccc(Cl)cc2)=N1`, the displacement was -3.6%.
In the case of `COc1ccccc1NC(=O)c1ccc(Br)o1`, the displacement was 1%.
For `O=C1NC(=O)N(c2ccc(Cl)cc2)C(=O)/C1=C/c1ccc(F)cc1`, the displacement was 8.2%.
For `COc1ccc(C2C(C(=O)c3cccs3)=C(O)C(=O)N2c2nncs2)cc1` (configuration not stated), the displacement was 143%.
`COc1ccc(/C=C2\C=C(c3ccc(Cl)cc3)OC2=O)cc1[N+](=O)[O-]` showed a displacement of 36.4%.
`CCOc1ccc(-c2cc(C(=O)NN)c3ccccc3n2)cc1` gave a displacement of -18%.
`CCN(CC)c1ccc(NC(=O)c2ccc3ccccc3n2)cc1` was tested, and the displacement was 1.3%.
`CCOC(=O)CN1C(c2ccccc2OC)Nc2ccc(Br)cc2C1c1ccccc1` (configuration not stated) was tested, and the displacement was 15.6%.
Work on `COc1cccc(-n2c(O)c(C=Nc3cccc(Cl)c3)c(=O)[nH]c2=O)c1` yielded a displacement of -3.7%.
`COc1cc(/C=C2\SC(=S)N(c3ccc(F)cc3)C2=O)cc(OC)c1OC` was tested, and the displacement was 3.3%.
In the case of `COc1ccc(/C=C2/SC(=O)N(CC(=O)Nc3ccc(F)c(Cl)c3)C2=O)cc1OC`, the displacement was 12.3%.
Compound `CCOc1ccccc1/C=C/C(=O)c1cccs1` has a displacement of -11.9%.
In the case of `Cn1cc(C=C2C(=O)NC(=S)NC2=O)c2ccccc21`, the displacement was 8.8%.
`O=C(Nc1ccc(-c2nnc(-c3ccccc3)o2)cc1)c1cccs1` showed a displacement of 15.3%.
`c1ccc(CCSc2nc3ccccc3[nH]2)cc1` gave a displacement of 6.2%.
Compound `CCSc1sc(CC)cc1C(=O)O` has a displacement of 15.4%.
`CCOC(=O)C1=C(C)N=c2s/c(=C\c3cccc([N+](=O)[O-])c3)c(=O)n2C1c1cccc(OC)c1` (configuration not stated) showed a displacement of 4.1%.
For `CN(C)c1ccc(/C=C/C=C2/SC(N)=NC2=O)cc1`, the displacement was -17.2%.
In the case of `CC(C)COc1ccc(C(=O)Nc2ccc(-c3nc4ncccc4o3)cc2)cc1`, the displacement was 50.1%.
With `O=[N+]([O-])c1ccccc1/C=N/N1CCN(Cc2ccc(Cl)cc2)CC1` the displacement was -1.7%.
`O=C1NC(=Nc2ccc(F)cc2)S/C1=C/c1ccc(Br)cc1` was tested, and the displacement was 8%.
In the case of `O=C1/C(=C/c2ccc(-c3ccccc3[N+](=O)[O-])o2)SC(=S)N1c1cccc(C(F)(F)F)c1`, the displacement was -3%.
`Cc1ccc(-c2nc3cc(Cl)ccc3o2)cc1NC(=O)c1ccc2ccccc2c1` showed a displacement of 128%.
`O=C1NC(=O)N(c2ccccc2)C(=O)/C1=C\c1ccc(-c2ccc([N+](=O)[O-])cc2Cl)o1` gave a displacement of 11.5%.
Work on `COc1ccc(/C=C2/C=C(c3ccccc3)OC2=O)c(OC)c1` yielded a displacement of -30%.
For `O=C1/C(=C/c2ccc(-c3ccc([N+](=O)[O-])cc3)o2)SC(=S)N1Cc1ccccc1`, the displacement was 9.4%.
Work on `CCCC(C)NS(=O)(=O)c1ccccc1[N+](=O)[O-]` (configuration not stated) yielded a displacement of 3%.
`COc1cccc(CN2CCN(Cc3cc(OC)ccc3OC)CC2)c1` showed a displacement of -9%.
`CCOc1ccc2nc(NC(=O)C(c3ccccc3)c3ccccc3)sc2c1` gave a displacement of 66.7%.
Work on `COc1ccc(NC(=S)NC(=O)c2cccs2)cc1` yielded a displacement of -9.3%.
Work on `COc1ccc(N(CC(=O)N2CCN(c3ccccc3OC)CC2)S(=O)(=O)c2ccccc2)c(OC)c1` yielded a displacement of 8.6%.
`O=C(CCCN1C(=O)/C(=C\c2cccs2)SC1=S)Nc1nccs1` was tested, and the displacement was 114%.
`COc1ccc(N2C(=O)NC(=O)/C(=C/c3ccc(-c4ccc(C(=O)O)cc4)o3)C2=O)cc1` showed a displacement of -10.9%.
For `Cc1cc(/C=C2/NC(=S)NC2=O)c(C)n1-c1cccc(Cl)c1`, the displacement was -12.9%.
Work on `O=C(Cc1ccccc1)Nc1ccc(Cl)c(-c2nc3ncccc3o2)c1` yielded a displacement of 7.3%.
For `CCOC(=O)/C(C#N)=C/c1ccc(OCc2c(C)no[n+]2[O-])cc1`, the displacement was -1.9%.
In the case of `COCCCNC(=O)C(=O)Nc1ccccc1F`, the displacement was -11.9%.
`COc1ccc(N2C(=O)Cn3c2nc2c3c(=O)n(C)c(=O)n2C)cc1` was tested, and the displacement was 61.6%.
`Cc1c(Cl)cccc1NC1C=CS(=O)(=O)C1` (configuration not stated) was tested, and the displacement was 14%.
With `C=C(C)CSc1nnc2n(-c3ccc(OC)cc3)c(=O)c3c4c(sc3n12)CCCC4` the displacement was 3%.
In the case of `O=C1C2CCCCC2C(=O)N1CC(=O)N1c2ccccc2Sc2ccc(C(F)(F)F)cc21` (configuration not stated), the displacement was -14.3%.
For `O=[N+]([O-])c1ccc(-c2noc(-c3ccccc3Br)n2)cc1`, the displacement was 4.3%.
With `COc1ccccc1NC(=O)CSc1nc2ccc(N3C(=O)c4ccccc4C3=O)cc2s1` the displacement was 84.2%.
`O=C(CSc1nc(-c2ccccc2)c(-c2ccccc2)o1)Nc1nccs1` was tested, and the displacement was 106%.
For `CCOC(=O)c1csc(NC(=O)c2ccc(C(=O)c3ccccc3)cc2)n1`, the displacement was -24.4%.
Work on `COc1ccccc1NS(=O)(=O)c1cccc2c1C(=O)c1ccccc1C2=O` yielded a displacement of 3%.
In the case of `COc1ccc(CC(c2nc3ccccc3[nH]2)C(C)c2nc3ccccc3[nH]2)cc1` (configuration not stated), the displacement was 8%.
With `CCOC(=O)c1c(NC(=O)CC2SC(N)=NC2=O)sc2c1CCCC2` (configuration not stated) the displacement was 6.3%.
In the case of `C=CCN1C(=O)/C(=C/c2ccccc2OCc2ccccc2Cl)SC1=S`, the displacement was 11.6%.
Work on `O=Cc1cn(-c2ccccc2)nc1-c1ccc(Cl)cc1` yielded a displacement of 7.5%.
In the case of `COc1ccc(C2Nc3ccccc3C(=O)N2Cc2ccccc2)cc1Cn1nc(C)c(Br)c1C` (configuration not stated), the displacement was 15.4%.
Work on `Cc1ccc(C(=O)NCCCN2CCOCC2)c2ccccc12` yielded a displacement of -1.8%.
For `Cc1cc(C)c2nc3s/c(=C\c4ccc(-c5cc([N+](=O)[O-])c(C)cc5C)o4)c(=O)n3c2c1`, the displacement was -20.8%.
Compound `NC(CC(=O)OC1CCCCC1)C(=O)OC1CCCCC1` (configuration not stated) has a displacement of 74.3%.
`O=C1/C(=C/c2ccc(Br)o2)Sc2ccccc21` was tested, and the displacement was 92.7%.
`COc1ccccc1OCCn1cc(/C=C2/C(=O)NC(=O)N(c3ccccc3)C2=O)c2ccccc21` gave a displacement of 1.6%.
For `COCCCNC(=O)CN(c1cccc([N+](=O)[O-])c1)S(=O)(=O)c1ccccc1`, the displacement was 11.1%.
`O=c1c2c(nc3cc(-c4ccc(Br)cc4)[nH]n13)CCS2` was tested, and the displacement was -9.1%.
With `O=C(Oc1ccc(/C=N/O)cc1)c1ccc(Br)cc1` the displacement was 1.6%.
In the case of `N#C/C(=C\c1ccc(I)o1)c1ccccc1`, the displacement was -34%.
With `O=C(c1ccc2nc3c4ccccc4c4ccccc4c3nc2c1)N1CCOCC1` the displacement was 18.3%.
